Data published in PubChem BioAssay.
Inconclusive results are not listed. The source made the active and inactive calls.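 Rule for the calls, unless noted: active = normalized viability below 100% at a tested concentration; inactive = the rest.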

What was measured:
[1] = viability loss in pontine glioma line – cell-based, SU-DIPG-XVII, MIPE5.0, CellTiter-Glo, qHTS, dose response (AID 1347060; cut-off not given, nearly all actives have AC50 up to about 26 µM;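 for AC50: cells exposed to compound for 48 hours before viability readout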); details: CellTiter-Glo ATP luminescence
[2] = viability loss in pontine glioma line – cell-based, SU-DIPG-XIII, MIPE5.0, CellTiter-Glo, qHTS, dose response (AID 1347064; cut-off not given, nearly all actives have AC50 up to about 23 µM;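 for AC50: cells exposed to compound for 48 hours before the viability read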); details: CellTiter-Glo ATP luminescence
[3] = viability loss in pontine glioma line – cell-based, SU-DIPG-XXV, MIPE5.0, CellTiter-Glo, qHTS, dose response (AID 1347065; cut-off not given, nearly all actives have AC50 up to about 26 µM;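 note: cells exposed to compound for 48 hours before ATP readout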); details: CellTiter-Glo ATP luminescence
[4] = JHH-DIPG-1 glioma cell viability, MIPE5.0 library, CellTiter-Glo luminescence, qHTS (AID 1347067; cut-off not given, nearly all actives have AC50 up to about 26 µM;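 note: cells exposed to compound for 48 hours before readout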); details: JHH-DIPG-1 glioma viability, CellTiter-Glo ATP luminescence
[5] = growth inhibition of DIPG cells – cell-based, MIPE4.0 library, CellTiter-Glo luminescence, qHTS (AID 1347066; cut-off not given, nearly all actives have AC50 up to about 30 µM;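 note: cells exposed to compound for 48 hours before readout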); details: SU-DIPG-VI viability, CellTiter-Glo ATP luminescence
[6] = growth inhibition of DIPG cells – cell-based, MIPE5.0 library, qHTS (AID 1347068; cut-off not given, nearly all actives have IC50 up to about 30 µM); details: SU-DIPG-XXV viability
[7] = viability loss with induced miR-34 in A549 – imaging, A549 dox-inducible miR-34, nuclei and caspase counts, primary screen (AID 1347080;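 active = compounds whose cell count with miR-34 switched on is under 0.7 times the count with it off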); details: A549 miR-34 inducible, Hoechst nuclei count, 48 h
[8] = MELAS cybrid and Rieske KO viability enhancers – cell-based, MELAS cybrids, Rieske KO mouse fibroblasts, CellTiter-Glo, primary screen (AID 1508586;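 active = mean z-score across replicates of 1.96 or higher in either the MELAS or the Rieske mutant cell line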;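 note: z relative to plate mean and SD of compound and empty wells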); details: low glucose
[9] = drug combination growth inhibition, ovarian cancer – cell-based, oncology-focused library, rucaparib conditional, profiling panel (AID 1508598); details: patient-derived ovarian cancer cells, CellTiter-Glo viability, 144 h, stronger effect = lower value

CC(C)(O)CS(=O)(=O)Nc1ccc2c(c1)CCN(C(=O)COc1cccnc1)C2
active: AC50 [1] 263 nM | AC50 [2] 37.2 nM | AC50 [3] 83.3 nM | AC50 [4] 46.8 nM

COc1ccc(S(=O)(=O)NCc2ccc(C(=O)NCCc3ccc(Cl)cn3)cc2)cc1
inactive: outcome [1] | outcome [2] | outcome [3] | outcome [4]

Cc1ccc2c(=O)c3cccc(CC(=O)O)c3oc2c1C
inactive: outcome [1] | outcome [2] | outcome [3] | outcome [5] | outcome [4] | outcome [6] | fold change ([7]; stronger effect = lower value, cell number ratio, induced over uninduced) 0.947 | z-score ([8]; MELAS cybrid survival, CellTiter-Glo 48 h, stronger effect = higher value) -0.329 | viability ([9]; at 0.000305 µM, OCI-C5x cells, without rucaparib) 116% | viability ([9]; at 0.00122 µM, OCI-C5x cells, with rucaparib 10 µM, 100% = cells with rucaparib alone) 105% | viability ([9]; at 0.00122 µM, OCI-C5x cells, without rucaparib) 110% | viability ([9]; at 0.00122 µM, OCI-P5x cells, with rucaparib 20 µM, 100% = cells with rucaparib alone) 102% | viability ([9]; at 0.00122 µM, OCI-P5x cells, without rucaparib) 101% | viability ([9]; at 0.00488 µM, OCI-C5x cells, with rucaparib 10 µM, 100% = cells with rucaparib alone) 108% | viability ([9]; at 0.00488 µM, OCI-C5x cells, without rucaparib) 116% | viability ([9]; at 0.00488 µM, OCI-P5x cells, with rucaparib 20 µM, 100% = cells with rucaparib alone) 105% | viability ([9]; at 0.00488 µM, OCI-P5x cells, without rucaparib) 103% | viability ([9]; at 0.0195 µM, OCI-C5x cells, with rucaparib 10 µM, 100% = cells with rucaparib alone) 113% | viability ([9]; at 0.0195 µM, OCI-C5x cells, without rucaparib) 116% | viability ([9]; at 0.0195 µM, OCI-P5x cells, with rucaparib 20 µM, 100% = cells with rucaparib alone) 107% | viability ([9]; at 0.0195 µM, OCI-P5x cells, without rucaparib) 111% | viability ([9]; at 0.0781 µM, OCI-C5x cells, with rucaparib 10 µM, 100% = cells with rucaparib alone) 115% | viability ([9]; at 0.0781 µM, OCI-C5x cells, without rucaparib) 114% | viability ([9]; at 0.0781 µM, OCI-P5x cells, with rucaparib 20 µM, 100% = cells with rucaparib alone) 110% | viability ([9]; at 0.0781 µM, OCI-P5x cells, without rucaparib) 113% | viability ([9]; at 0.313 µM, OCI-C5x cells, with rucaparib 10 µM, 100% = cells with rucaparib alone) 116% | viability ([9]; at 0.313 µM, OCI-C5x cells, without rucaparib) 115% | viability ([9]; at 1.25 µM, OCI-C5x cells, with rucaparib 10 µM, 100% = cells with rucaparib alone) 118% | viability ([9]; at 1.25 µM, OCI-C5x cells, without rucaparib) 127% | viability ([9]; at 1.25 µM, OCI-P5x cells, with rucaparib 20 µM, 100% = cells with rucaparib alone) 104% | viability ([9]; at 1.25 µM, OCI-P5x cells, without rucaparib) 112% | viability ([9]; at 5 µM, OCI-C5x cells, with rucaparib 10 µM, 100% = cells with rucaparib alone) 103% | viability ([9]; at 5 µM, OCI-C5x cells, without rucaparib) 123% | viability ([9]; at 5 µM, OCI-P5x cells, with rucaparib 20 µM, 100% = cells with rucaparib alone) 104% | viability ([9]; at 5 µM, OCI-P5x cells, without rucaparib) 122%
1.03: fold change ([7]; measured here: relative caspase fold change +Dox/-Dox)
0.338: z-score ([8]; Rieske KO mouse fibroblast survival, CellTiter-Glo 72 h)
7150: cell count ([7]; measured here: total cells without miR-34 induction)
6780: cell count ([7]; measured here: total cells with miR-34 induction, stronger effect = lower value)
active: viability ([9]; at 0.000305 µM, OCI-C5x cells, with rucaparib 10 µM, 100% = cells with rucaparib alone) 94.7% | viability ([9]; at 0.000305 µM, OCI-P5x cells, with rucaparib 20 µM, 100% = cells with rucaparib alone) 97% | viability ([9]; at 0.000305 µM, OCI-P5x cells, without rucaparib) 97.7% | viability ([9]; at 0.313 µM, OCI-P5x cells, with rucaparib 20 µM, 100% = cells with rucaparib alone) 68.4% | viability ([9]; at 0.313 µM, OCI-P5x cells, without rucaparib) 19.4%

COc1cc(OC)cc(N(CCNC(C)C)c2ccc3ncc(-c4cnn(C)c4)nc3c2)c1
active: AC50 [1] 66.1 nM | AC50 [2] 66.1 nM | AC50 [3] 83.3 nM

Cc1ccc(C(=O)OCc2ccc([C@@H](CN)C(=O)Nc3ccc4cnccc4c3)cc2)c(C)c1
active: AC50 [1] 12900 nM | AC50 [2] 14400 nM | AC50 [3] 9100 nM

O=C(C[C@@H]1C/C=C\CCC(=O)O[C@H](c2ccccc2)CNC1=O)NCc1ccc(Cl)cc1
inactive: outcome [1] | outcome [2] | outcome [3] | outcome [5] | outcome [4] | outcome [6]
